Measured values from PubChem BioAssay (NCATS).
Values joined by “and” are separate entries in the source; they are usually repeats but may differ in a detail not shown here. Equal entries are not always repeated. Records with an inconclusive call do not appear. Active and inactive are the calls of the source. Unless noted, the call rests on the fitted dose curve; in most records, active means well fitted curve in the direction sought with a large enough effect; inconclusive means small, poorly fitted or top-dose-only effect, or another doubt; inactive means no such curve, though single readings can be large; an effect the other way counts as inactive or inconclusive.

Legend:
[1] = Cell Viability - Hek293 (AID 427;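 active means compounds whose dose-response curve shows a full or clear partial loss of cell viability, called from curve shape rather than a numeric limit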;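 further: potency means the concentration at half of the fitted maximal effect; cells exposed to compound for 40 hours at 37 °C before reading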); conditions: qHTS
Procedure, shortened: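 qHTS, human embryonic kidney (adenovirus-transformed) cells; 40 hr cpd, 37 °C; CellTiter-Glo ATP luminescence. Norm: DMSO = 0, 100 uM tamoxifen = 100% inhibition. Hill-fit AC50.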

[2] = Cell Viability - SK-N-SH (AID 435; calls by dose curve;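 further: potency means the concentration at half of the fitted maximal effect; compound exposure lasted 40 h at 37 °C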); conditions: SK-N-SH neuroblastoma cell viability qHTS
Procedure, shortened: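 Human neuroblastoma line, 40 h exposure at 37 °C, ATP quantified via luciferase luminescence; DMSO and 100 uM tamoxifen define 0 and 100% inhibition for AC50 fitting.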

[3] = MultiTox-Fluor Cytotoxicity Assay - LYMP1-002 - Dead Cells (AID 960); conditions: LYMP1-002 lymphoblastoid cells, dead-cell protease fluorescence; series mostly up to 46.1 µM;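 further: cells exposed to compound for 16 h at 37 °C; 0% = DMSO and 100% = tetraoctylammonium bromide; nearly all actives have a fitted effect of over 60% in size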
Procedure, shortened: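 Readout: fluorescence at 485/520 from cell-impermeant bis-AAF-R110 cleaved by proteases leaking from damaged cells. LYMP1-002 lymphoblastoid line, 16 hr compound treatment at 37 C, concentration-response in qHTS format; Hill-equation AC50 values.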

[4] = Cell Viability - LYMP2-009 (AID 968); conditions: LYMP2-009 lymphoblastoid cell viability; series mostly up to 92.2 µM;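 further: 0% = DMSO alone and the full-kill end = tetraoctylammonium bromide at 92 µM; nearly all actives have a fitted effect of over 55% in size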
[5] = Cell Viability - LYMP2-015 (AID 971); conditions: LYMP2-015 lymphoblastoid cell viability; series mostly up to 92.2 µM;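 further: 0% = DMSO only and full effect = 92 µM tetraoctylammonium bromide; nearly all actives have a fitted effect of over 55% in size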
Procedure, shortened: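 qHTS cytotoxicity: 2500 cells/well, 5 hr 37 C, compound 24 hr 37 C, CellTiter-Glo 30 min RT, luminescence. Loss of ATP = toxicity; AC50 via standard Hill fit.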

[6] = Cell Viability - LYMP2-019 (AID 973); conditions: LYMP2-019 lymphoblastoid cell line viability; series mostly up to 92.2 µM;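 further: 0% = DMSO alone and full effect = 92 µM tetraoctylammonium bromide; nearly all actives have a fitted effect of over 55% in size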
Procedure, shortened: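 qHTS, 1536-well; 2500 cells/well; 5 hr pre-incubation, 24 hr compound exposure, 37 C; CellTiter-Glo added, 30 min RT; luminescence read; AC50 via standard Hill equation.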

[7] = Cell Viability - LYMP2-006 (AID 978); conditions: LYMP2-006 lymphoblastoid cell viability, qHTS; series mostly up to 92.2 µM; further: on the % scale 0 is the no-effect control and ±100 the full control effect; nearly all actives have a fitted effect of over 60% in size
Procedure, shortened: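 In this cytotoxicity screen, the human lymphoblastoid line grew in complete medium with test compounds for 24 hr at 37 C. Cellular ATP served as the viability signal.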

[8] = Cell Viability - LYMP2-010 (AID 981); conditions: LYMP2-010 lymphoblastoid cell viability, qHTS; series mostly up to 92.2 µM; further: on the % scale 0 is the no-effect control and ±100 the full control effect; nearly all actives have a fitted effect of over 55% in size
Procedure, shortened: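 qHTS cytotoxicity, 1536-well: 2500 cells/well, 5 hr settle, 24 hr compound at 37 C, CellTiter-Glo 30 min RT, luminescence read. Decrease in ATP = toxicity; AC50 via standard Hill equation. Positive control tetraoctylammonium bromide.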

[9] = target: Glucocorticoid receptor (Homo sapiens) (UniProt P04150); assay: qHTS assay for small molecule agonists of glucocorticoid receptor signaling (AID 588532; active means well fitted curve in the direction sought with a large enough effect in the signal ratio, with a control signal flat; the % refers to the signal ratio;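 further: 100% = dexamethasone at 0.1 µM and 0% = DMSO only wells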); conditions: HeLa MMTV-bla, beta-lactamase ratio, agonist, 18 h; stronger effect = higher value; percent of dexamethasone control, DMSO zero
Procedure, shortened: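 Quantitative HTS using CellSensor MMTV-bla HeLa cells in charcoal/dextran-treated serum; compounds tested up to 92 uM. After 18 h at 37 C, CCF4 dye reported reporter induction.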

[10] = qHTS assay for small molecule agonists of retinoid X receptor alpha signaling (AID 588544); conditions: HEK293T RXRa-UAS-bla, beta-lactamase reporter, 18 h; 530 nm emission
[11] = target: Thyroid hormone receptor beta (Homo sapiens) (UniProt P10828); assay: qHTS assay for small molecule antagonists of thyroid hormone receptor beta signaling (AID 588547; active means well fitted inhibition curve with a large enough effect in the signal ratio, with a control signal flat, not every such curve was filed as active; the % refers to the signal ratio;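 further: cells stimulated with 0.4 nM T3 agonist during compound exposure; on the % scale 0 is the no-effect control and ±100 the full control effect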); conditions: TR-UAS-bla HEK293, beta-lactamase ratio, antagonist mode, 18 h
Procedure, shortened: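 Inhibition of T3-driven (0.4nM final) beta-lactamase reporter activity was measured over 0.59 nM to 92 uM compound after 18 h at 37 C. The cells were GripTite HEK293 TR-UAS-bla in charcoal/dextran-stripped serum, with CCF4 ratio read-out and IC50 from Hill fits.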

[12] = target: Voltage-gated inwardly rectifying potassium channel KCNH2 (Homo sapiens) (UniProt Q12809); assay: qHTS Assay for Small Molecule Inhibitors of the Human hERG Channel Activity (AID 588834); conditions: U2OS BacMam hERG, FluxOR thallium flux fluorescence; series mostly up to 92.2 µM;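 further: lower thallium flux fluorescence means stronger hERG block; nearly all actives have a fitted effect of over 50% in size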; further: potency means the concentration at half of the fitted maximal effect
Procedure, shortened: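 Homogeneous FluxOR thallium flux assay using hERG-expressing U2OS cells (BacMam). Compound treatment about 10 minutes preceded stimulation; reduced fluorescence taken as channel block.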

[13] = qHTS assay for small molecule disruptors of the mitochondrial membrane potential - 1 hr assay (AID 651754; calls by dose curve; further: nearly all actives have a fitted effect of over 35% in size; further: potency means the concentration at half of the fitted maximal effect); conditions: series mostly up to 92.2 µM
Procedure, shortened: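 Read-out: dye fluorescence at 490 nm ex/535 nm em (monomers) and 540 nm ex/590 nm em (aggregates) in HepG2 cells. Compound exposure 1 hr at 37C, followed by 30 min dye loading.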

[14] = qHTS assay for small molecule disruptors of the mitochondrial membrane potential - 5 hr assay (AID 651755; calls by dose curve; further: nearly all actives have a fitted effect of over 40% in size; further: potency means the concentration at half of the fitted maximal effect); conditions: JC-1-type ratio dye; series mostly up to 92.2 µM
Procedure, shortened: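 Membrane-potential dye readout: red aggregate (540 ex/590 em) versus green monomer (490 ex/535 em) fluorescence after 30 min dye loading, following 5 hr compound exposure at 37C of overnight-plated HepG2 cells.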

[15] = target: Nuclear receptor subfamily 1 group I member 2 (Rattus norvegicus) (UniProt Q9R1A7); assay: qHTS assay for small molecule activators of the rat pregnane X receptor (rPXR) signaling pathway (AID 651751; call rule not given here; further: 0% is about no effect); conditions: rPXR reporter cells, luciferase (One-Glo), 24 h
[16] = Cell Viability - Renal Proximal Tubule (AID 545); conditions: renal proximal tubule cells viability, primary cells of rat origin; activity change, negative = cytotoxicity: at 91.7 µM (top of the series);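 further: 0% = DMSO only and -100% = 100 µM tamoxifen; nearly all actives have a fitted effect of over 40% in size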
Procedure, shortened: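 In this qHTS format, normal rat kidney-derived proximal tubule cells in complete culture medium receive compound titrations, then sit 40 hours at 37 °C before luciferase-based ATP quantitation; potency is reported as AC50 from concentration-response curves.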

[17] = MultiTox-Fluor Cytotoxicity Assay - LYMP1-001 - Live Cells (AID 947); conditions: LYMP1-001 lymphoblastoid cells, live-cell protease fluorescence viability; series mostly up to 92.2 µM;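 further: 0% = DMSO only and full inhibition = tetraoctylammonium bromide control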
[18] = Cell Viability - LYMP2-005 (AID 967); conditions: LYMP2-005 lymphoblastoid cell viability; series mostly up to 92.2 µM;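 further: plate controls were DMSO only for no effect and 92 µM tetraoctylammonium bromide control for full effect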
Procedure, shortened: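 Luciferase-based ATP quantitation served as the viability measure in human lymphoblastoid LYMP2-005 cells exposed to test compounds for 24 h at 37 C in complete culture medium. Potency (AC50) was obtained by fitting concentration-response curves with the Hill equation.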

[19] = qHTS assay for small molecule antagonists of the retinoid-related orphan receptor gamma (ROR-gamma) signaling pathway - cell viability counter screen (AID 720652; active means well fitted curve in the direction sought with a large enough effect in the repeat runs; an effect the other way counts as inactive or inconclusive;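 further: CHO reporter cells with doxycycline-induced ROR-gamma expression; compound exposure lasted 16 hr before ATP read; on the % scale 0 is the no-effect control and ±100 the full control effect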); conditions: RORgamma reporter cell line viability counter screen; series mostly up to 92.2 µM
Procedure, shortened: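 CHO RORE-LUC/TET-ROR line, 1,000 cells/well, 37 C 5% CO2 5 hr; cpd or DMSO + doxycycline induction, 16 hr. CellTiter-Glo, 30 min RT, luminescence = ATP content.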

[20] = target: Thyroid hormone receptor beta (Homo sapiens) (UniProt P10828); assay: qHTS assay for small molecule agonists of thyroid hormone receptor beta signaling (AID 588545; calls by dose curve;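 further: 0% = DMSO only and 100% = 10 nM T3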); conditions: TR-UAS-bla GripTite HEK 293, beta-lactamase ratio, agonist mode, 18 h; series mostly up to 76.7 µM
Procedure, shortened: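 Compounds were tested as agonists in TR-UAS-bla-GripTite HEK 293 cells. After 18 hrs at 37 C, CCF4 substrate was added and fluorescence read after 2 hrs at room temperature.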

Sequence of Thyroid hormone receptor beta (Homo sapiens) (P10828 whole entry, looked up): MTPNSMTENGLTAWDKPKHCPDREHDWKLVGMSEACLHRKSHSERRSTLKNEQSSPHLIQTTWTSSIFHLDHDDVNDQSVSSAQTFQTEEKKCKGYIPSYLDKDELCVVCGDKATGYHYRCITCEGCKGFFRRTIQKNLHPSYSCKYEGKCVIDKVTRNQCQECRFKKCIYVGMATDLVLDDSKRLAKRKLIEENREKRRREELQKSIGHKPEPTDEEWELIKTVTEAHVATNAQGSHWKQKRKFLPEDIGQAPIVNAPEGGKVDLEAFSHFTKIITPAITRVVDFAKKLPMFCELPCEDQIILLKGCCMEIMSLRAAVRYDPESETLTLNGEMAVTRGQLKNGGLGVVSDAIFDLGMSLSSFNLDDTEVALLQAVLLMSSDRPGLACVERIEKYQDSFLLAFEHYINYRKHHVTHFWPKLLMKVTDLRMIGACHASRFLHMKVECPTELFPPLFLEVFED
Sequence of Glucocorticoid receptor (Homo sapiens) (P04150 whole entry, looked up): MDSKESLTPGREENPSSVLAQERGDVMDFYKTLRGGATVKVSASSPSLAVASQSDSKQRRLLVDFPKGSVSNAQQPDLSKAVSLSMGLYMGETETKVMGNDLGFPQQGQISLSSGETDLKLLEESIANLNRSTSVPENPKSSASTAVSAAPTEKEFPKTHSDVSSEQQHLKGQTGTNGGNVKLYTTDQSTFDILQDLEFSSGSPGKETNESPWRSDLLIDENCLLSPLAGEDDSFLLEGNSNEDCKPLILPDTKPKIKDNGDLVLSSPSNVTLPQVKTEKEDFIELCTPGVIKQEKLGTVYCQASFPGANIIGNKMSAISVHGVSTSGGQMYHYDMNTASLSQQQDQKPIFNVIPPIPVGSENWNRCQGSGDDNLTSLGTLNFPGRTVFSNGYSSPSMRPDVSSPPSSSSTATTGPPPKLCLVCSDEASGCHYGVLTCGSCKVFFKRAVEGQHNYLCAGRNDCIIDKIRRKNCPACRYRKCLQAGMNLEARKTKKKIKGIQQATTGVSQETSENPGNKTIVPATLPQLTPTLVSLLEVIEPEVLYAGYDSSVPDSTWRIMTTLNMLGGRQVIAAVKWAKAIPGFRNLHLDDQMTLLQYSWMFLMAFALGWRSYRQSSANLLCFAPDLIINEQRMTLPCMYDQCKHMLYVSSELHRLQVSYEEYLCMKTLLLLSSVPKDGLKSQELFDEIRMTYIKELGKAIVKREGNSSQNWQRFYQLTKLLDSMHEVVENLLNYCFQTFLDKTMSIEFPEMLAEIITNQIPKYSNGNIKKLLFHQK
Sequence of Nuclear receptor subfamily 1 group I member 2 (Rattus norvegicus) (Q9R1A7 whole entry, looked up): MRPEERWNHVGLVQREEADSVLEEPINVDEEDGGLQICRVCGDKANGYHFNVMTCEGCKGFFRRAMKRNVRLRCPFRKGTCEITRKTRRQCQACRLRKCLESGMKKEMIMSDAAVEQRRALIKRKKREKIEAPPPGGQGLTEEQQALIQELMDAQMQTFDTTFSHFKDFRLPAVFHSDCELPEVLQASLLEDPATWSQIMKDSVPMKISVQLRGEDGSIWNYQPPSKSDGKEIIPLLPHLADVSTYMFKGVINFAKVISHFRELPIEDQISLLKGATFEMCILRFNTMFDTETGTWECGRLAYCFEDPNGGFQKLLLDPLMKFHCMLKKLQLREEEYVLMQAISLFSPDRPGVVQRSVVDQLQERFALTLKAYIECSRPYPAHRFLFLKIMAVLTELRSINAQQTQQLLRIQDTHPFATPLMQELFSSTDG
Sequence of Voltage-gated inwardly rectifying potassium channel KCNH2 (Homo sapiens) (Q12809 whole entry, looked up): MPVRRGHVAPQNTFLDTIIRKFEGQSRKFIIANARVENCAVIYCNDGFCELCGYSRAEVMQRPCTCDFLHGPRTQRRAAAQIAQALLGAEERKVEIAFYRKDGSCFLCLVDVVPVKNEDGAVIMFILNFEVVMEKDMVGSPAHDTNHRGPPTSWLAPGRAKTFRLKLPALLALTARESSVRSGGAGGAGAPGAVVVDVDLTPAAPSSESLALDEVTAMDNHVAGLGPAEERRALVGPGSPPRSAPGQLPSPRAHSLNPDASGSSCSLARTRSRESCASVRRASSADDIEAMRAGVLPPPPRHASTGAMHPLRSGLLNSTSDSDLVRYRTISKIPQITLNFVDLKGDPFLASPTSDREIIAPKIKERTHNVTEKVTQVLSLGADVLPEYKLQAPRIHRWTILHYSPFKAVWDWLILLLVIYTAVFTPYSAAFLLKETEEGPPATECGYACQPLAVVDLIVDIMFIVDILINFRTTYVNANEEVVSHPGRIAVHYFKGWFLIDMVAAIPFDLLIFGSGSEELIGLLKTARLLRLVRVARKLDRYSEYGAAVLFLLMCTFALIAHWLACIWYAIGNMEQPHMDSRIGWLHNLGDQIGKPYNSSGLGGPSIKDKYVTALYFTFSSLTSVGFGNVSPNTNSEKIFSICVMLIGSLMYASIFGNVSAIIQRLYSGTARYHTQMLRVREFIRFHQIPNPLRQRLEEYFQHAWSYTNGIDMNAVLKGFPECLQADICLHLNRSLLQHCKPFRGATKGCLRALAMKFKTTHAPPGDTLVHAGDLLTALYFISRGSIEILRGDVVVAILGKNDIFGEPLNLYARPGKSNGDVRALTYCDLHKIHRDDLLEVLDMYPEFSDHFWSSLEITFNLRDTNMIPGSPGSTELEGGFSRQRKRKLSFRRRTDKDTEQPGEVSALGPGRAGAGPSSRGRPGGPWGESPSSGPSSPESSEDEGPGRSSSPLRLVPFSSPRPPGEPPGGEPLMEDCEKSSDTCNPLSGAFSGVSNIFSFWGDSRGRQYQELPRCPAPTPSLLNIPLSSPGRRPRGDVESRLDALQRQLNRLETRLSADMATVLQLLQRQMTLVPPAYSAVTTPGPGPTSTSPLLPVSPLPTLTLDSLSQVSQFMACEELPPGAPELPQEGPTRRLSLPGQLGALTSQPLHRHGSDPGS

CC(/C=C/C=C(C)/C=C/C(=O)O)=C\C=C\C=C(C)\C=C\C=C(C)\C=C\C(=O)O
inactive: Potency [1] > 92 µM | Potency [2] > 92 µM | Potency [3] | Potency [4] | Potency [5] | Potency [6] | Potency [7] | Potency [8] | activation [9] 1.99% | activity change % (negative = inhibition) [11] -2.15% | Potency [12] | Potency [13] | Potency [14] | max response [15] 10.8%
4.44%: max response [10]

NC(=O)Nc1nc2ccccc2[nH]1
-1.01%: max response [10]
inactive: Potency [1] > 92 µM | Potency [2] > 92 µM | Potency [16] | Potency [17] | Potency [18] | Potency [4] | Potency [5] | Potency [6] | Potency [7] | Potency [8] | activity change % (negative = inhibition) [11] -13.1% | Potency [12] | Potency [13] | Potency [14] | Potency [19] | max response [15] -2.46%

Nc1cnn([C@@H]2O[C@H](CO)[C@@H](O)[C@H]2O)c(=O)n1
11.7%: max response [10]
inactive: Potency [1] > 92 µM | Potency [2] > 92 µM | Potency [16] | Potency [17] | Potency [3] | Potency [18] | Potency [4] | Potency [5] | Potency [6] | Potency [7] | Potency [8] | activation [9] -5.2% | Potency [20] | Potency [12] | Potency [13] | Potency [14] | Potency [19] | max response [15] 3.54%

Nc1cc([N+](=O)[O-])ccc1O
-3.91% and 2.48%: max response [10]
active: Potency [13] 29.8 µM | Potency [14] 29.8 µM
inactive: Potency [1] > 92 µM | Potency [2] > 92 µM | Potency [16] | Potency [17] | Potency [3] | Potency [18] | Potency [4] | Potency [5] | Potency [6] | Potency [7] | Potency [8] | activation [9] -3.65% and -4.48% | Potency [20] | activity change % (negative = inhibition) [11] 11.2% and 4.34% | Potency [12] | Potency [19] | max response [15] 5.65% and 2.03%

CC(=O)CC(=O)Nc1ccccc1
6.79% and 6.65%: max response [10]
inactive: Potency [1] > 92 µM | Potency [2] > 92 µM | Potency [16] | Potency [17] | Potency [3] | Potency [18] | Potency [4] | Potency [5] | Potency [6] | Potency [7] | activation [9] -8.89% | Potency [20] | activity change % (negative = inhibition) [11] 8.7% and 11% | Potency [12] | Potency [13] | Potency [14] | Potency [19] | max response [15] 8.9% and 1.01%

O=[N+]([O-])c1ccccc1Nc1ccccc1
-18.5%: max response [10]
inactive: Potency [1] > 92 µM | Potency [2] > 92 µM | Potency [16] | Potency [17] | Potency [3] | Potency [18] | Potency [4] | Potency [5] | Potency [6] | Potency [7] | Potency [8] | activity change % (negative = inhibition) [11] 8.34% | Potency [14] | Potency [19] | max response [15] -3.61%
active: Potency [12] 35.5 µM
